Compound activity deposited in PubChem by several laboratories.
RAD52 anneal inh: blocks human RAD52 DNA annealing; P43351; inhibition, % at 18.7 µM; recombinant RAD52 DNA annealing, FRET fluorescence; 0.46% of 360,000 active;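 active means every replicate showing at least 50% inhibition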
Target sequence (P43351 whole entry, looked up): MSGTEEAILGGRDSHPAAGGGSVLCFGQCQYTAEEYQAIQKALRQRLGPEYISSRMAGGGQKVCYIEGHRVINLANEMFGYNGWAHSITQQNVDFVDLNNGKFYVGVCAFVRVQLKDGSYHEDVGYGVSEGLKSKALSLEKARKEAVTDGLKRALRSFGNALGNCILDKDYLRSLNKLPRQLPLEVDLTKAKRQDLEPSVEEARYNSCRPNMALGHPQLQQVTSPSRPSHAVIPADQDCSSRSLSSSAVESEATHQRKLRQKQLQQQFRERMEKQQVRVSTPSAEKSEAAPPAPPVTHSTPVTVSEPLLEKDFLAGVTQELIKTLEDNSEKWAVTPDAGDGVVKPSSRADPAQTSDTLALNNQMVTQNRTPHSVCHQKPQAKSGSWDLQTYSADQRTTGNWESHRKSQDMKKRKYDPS
miR122 inh: inhibitors of miR-122 in Huh7 cells. 0.3% of 340,000 active. Huh7 miR-122 Renilla luciferase sensor, 48 h; neutral wells = 0, positive control = 100. activation (reporter increase), % at 12.5 µM;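 active means mean replicate activation score at least 90 and every replicate individually at or above 90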;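 further: higher luciferase means less miR-122 activity so hits act as miR-122 inhibitors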
CendR NRP1 mod: alters CendR peptide binding to human NRP-1 | FAM-RPARPAR peptide binding to NRP-1, fluorescence polarization | inhibition, % at 25 µM | 0.85% of 360,000 active | AID 602438;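 active means inhibition or corrected inhibition above about 18%, plus a signal ratio from 0.5 to 1.5, limit read from the data, passing the limit was not always enough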
FID counter: displaces DNA intercalator in HCV helicase counter-screen; DNA fluorescent intercalator displacement, fluorescence; inhibition, % at 7.9 µM; 0.17% of 290,000 active; AID 1845; in the data active means inhibition above about 37%;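 further: 0% = vehicle and 100% = reference compound; higher means more ethidium bromide displaced from hairpin DNA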
Glyco luc inh: N-linked glycosylation inhibition | D54 ERlucT glycosylation luciferase reporter, 24 h; percent of 100 nM tunicamycin response | reporter increase, % at 12.5 µM | 0.23% of 360,000 active;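 active means mean luciferase reporter signal, scaled so untreated is 0 and the glycosylation-blocking control 100, at or above a set limit in every replicate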;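 further: luciferase carries N-glycosylation sites so blocking glycosylation raises the light; 0% = median of neutral control wells and 100% = median of 100 nM tunicamycin wells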
RAD54 inh: blocks human RAD54 Holliday junction branch migration; FAM/BHQ fluorescence; inhibition, % at 10.4 µM; 0.14% of 360,000 active; AID 602329;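 active means mean normalized replicate activity at least 40 and at least half of replicates scoring 40 or more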;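 further: 0% = median of neutral control wells and 100% = median of positive control wells; inhibitors cause a drop in the FAM fluorescence signal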
DNA binder FP: counter-screen for RAD52 inhibitors: DNA binding compounds; shares compounds with RAD52 anneal inh; Salmon sperm DNA/acridine orange FP displacement; AC50, µM; 8% of 1,000 active;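 active means fitted half-maximal concentration for signal loss at or below twice the highest dose tested, in every separate run, actives reach about 64 µM in these data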
Numbers without * were called inactive; i = inactive; ? = inconclusive; . = no result shown; ! = a repeat was not active; [ ] = remark or other dose. Rows were chosen to be rich in hits. Some 1.5% of all compounds tested hit in one or more screens of this group.

SMILES | RAD52 anneal inh | miR122 inh | CendR NRP1 mod | FID counter | Glyco luc inh | RAD54 inh | DNA binder FP
COc1ccc2c(c1)[nH]c1c(=O)n(CCCN3CCOCC3)cnc12 | 4 | . | -6 | 8 | 0 | 16 | .
CN1C(=O)c2cc(NC(=O)c3cccc(F)c3)ccc2OC[C@H]2O[C@@H](CC(=O)O)CC[C@H]21 | . | -53[16.7 µM] | . | . | . | 2 | .
Cc1cc(C)n2nc(-c3ccc(F)cc3)cc2n1 | -11 | 7 | 2 | . | -3 | -5 | .
CCCN1CCc2c(sc(NC(=S)NC(=O)c3ccccc3)c2C#N)C1 | 33 | . | 134 | 11 | -5 | . | .
Oc1ccccc1Oc1c(F)c(F)nc(N2CCCC2)c1F | 0 | -3 | 2 | -5 | -1 | 7 | .
c1ccc2c(c1)c1c(c3ccccc32)CN2CCCC2C1 (configuration not stated) | 103* | . | -16 | . | 21 | . | 25µM*
NCC12CC3CC(C1)CC(c1ccc(Br)cc1)(C3)C2 | 57* | -34 | 3 | 23 | -3 | 9 | i
C[C@@H]1CN([C@H](C)CO)C(=O)c2cc(NS(=O)(=O)c3ccc(F)cc3)ccc2O[C@@H]1CN(C)C(=O)Nc1ccccc1 | -13 | 3[16.7 µM] | . | . | . | 2 | .
COc1ccc(-c2cc(CNc3nc(NCc4ccccc4OC)nc4ccsc34)on2)cc1 | 61* | -6 | 7 | . | -1 | -2 | i
NC(=NCc1ccccc1)NC(=O)c1nc(Cl)c(N)nc1N | 50* | 6 | -6 | . | -6 | ? | i
C[C@@H]1CN([C@@H](C)CO)C(=O)c2cc(C3=CCCCC3)cnc2O[C@@H]1CN(C)Cc1cccnc1 | 0 | 27[16.7 µM] | . | . | . | -7 | .
CCOC(=O)c1c(C)[nH]c(-c2csc(C)n2)c1C | -22 | . | -2 | -18 | 0 | . | .
C[C@H](CO)N1C[C@H](C)[C@H](CN(C)S(=O)(=O)c2cccs2)Oc2c(NC(=O)C3CCOCC3)cccc2C1=O | -15 | 29[16.7 µM] | . | . | . | -16 | .
C[C@H](CO)N1C[C@H](C)[C@@H](CN(C)C(=O)c2ccncc2)OCCCC[C@H](C)Oc2ccc(NS(=O)(=O)c3ccc(F)cc3)cc2C1=O | 8 | 6[16.7 µM] | . | . | . | 0 | .
CC(=O)OCn1ncc(N2CCOCC2)c(Br)c1=O | 94* | -6 | -1 | -6 | 5 | 0 | i
CCN(CC)CCNC(=O)C(=O)NCC1OCCN1S(=O)(=O)c1cccs1 (configuration not stated) | 54* | 0 | 7 | 0 | -1 | -7 | i
CC1(C)CC(N=c2cc(-c3ccccc3)oc3ccc(Cl)cc23)CC(C)(C)N1 | 101* | . | 0 | -1 | ? | . | 17µM*
COc1ccc(C(=O)NC2CC2)cc1OC1CCN(Cc2ccc(F)cc2)CC1 | -11 | -6 | 12 | 7 | 1 | 6 | .
CCCCCCCCCCCCCCCC[N+](C)(C)CC | 81* | -13 | 4 | . | -15 | 51* | ?
CC(C)NC(=O)N(C)C[C@H]1Oc2ccc(NC(=O)C3CCCCC3)cc2CC(=O)N([C@H](C)CO)C[C@H]1C | 2 | 1[16.7 µM] | . | . | . | 18 | .
NC(=NCc1ccccc1)NN=Cc1ccnc2ccccc12 | 64* | . | -1 | . | 2 | . | i
COc1ccc(NC(=S)NC23CN4CN(CN(C4)C2)C3)c(OC)c1 | 86* | . | 3 | -5 | 0 | . | i
CC(C)(C)S(=O)N1Cc2cc(C(=O)NCCCN3CCOCC3)nc(-c3cccc(-c4cc5ccccc5o4)c3)c2[C@@H]1CCO (some centres not stated) | -4 | 3 | 1 | . | 2 | -9 | i
CCN1CCN(Cc2ccc(NC(=O)c3cc(NC(=O)c4cncc(-c5cccs5)c4)cc(OC)c3)cc2C(F)(F)F)CC1 | 76* | -29 | -28 | 20 | -10 | 7 | i
